# Reference: the supplement of paper PMC3334620
# Over roughly 33,000 sequences, “E-score (-0.5 to 0.5)” has its median near -0.016; the highest 2% begin near 0.3. This excerpt belongs to a sample that is enriched for the highest values.
# Target: T1, Yer184c (UniProt P39961)
# T1 sequence: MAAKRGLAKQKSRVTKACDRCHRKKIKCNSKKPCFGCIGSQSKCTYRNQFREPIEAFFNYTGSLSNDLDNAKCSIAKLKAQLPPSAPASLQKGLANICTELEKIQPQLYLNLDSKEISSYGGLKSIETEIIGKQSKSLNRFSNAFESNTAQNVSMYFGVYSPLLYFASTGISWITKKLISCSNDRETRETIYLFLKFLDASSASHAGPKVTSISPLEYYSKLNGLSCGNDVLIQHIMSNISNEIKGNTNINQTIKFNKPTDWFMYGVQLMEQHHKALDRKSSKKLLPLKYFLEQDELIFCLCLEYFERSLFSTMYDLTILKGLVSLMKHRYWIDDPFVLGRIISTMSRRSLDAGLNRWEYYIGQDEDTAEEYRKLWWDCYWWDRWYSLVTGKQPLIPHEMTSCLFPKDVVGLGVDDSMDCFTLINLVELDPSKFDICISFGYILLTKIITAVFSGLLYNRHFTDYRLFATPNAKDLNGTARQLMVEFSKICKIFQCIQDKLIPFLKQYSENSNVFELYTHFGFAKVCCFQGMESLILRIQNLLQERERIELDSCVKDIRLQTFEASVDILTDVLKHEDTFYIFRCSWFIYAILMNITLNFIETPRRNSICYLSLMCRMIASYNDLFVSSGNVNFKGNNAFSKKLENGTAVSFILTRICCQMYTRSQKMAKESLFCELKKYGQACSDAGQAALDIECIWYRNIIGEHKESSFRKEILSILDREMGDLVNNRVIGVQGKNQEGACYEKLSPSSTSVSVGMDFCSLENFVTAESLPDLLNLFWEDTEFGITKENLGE
# Test: PBM E-score (8-mer binding enrichment) (E-score (-0.5 to 0.5)); higher = stronger / more preferred TF binding
# Settings: protein concentration: 100 nM; construct: GST-full length
# Summary of the method: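 Universal all-10-mer Agilent arrays, double-stranded by primer extension on fresh or once-stripped slides, were probed with about 100-200 nM GST-tagged yeast transcription factors made by PURExpress. Fluorescent anti-GST detected bound protein, and masliner normalised the scans. E-scores from the Universal PBM Analysis Suite were given to each ungapped eight-base word pooled with its reverse complement.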
row,Sequence,PBM E-score
1,AACTCCGA,0.325
2,GTATCCTA,-0.0431
3,GTCCGAGA,0.333
4,TATCGGCA,0.213
5,ATTTCCAC,0.067
6,AGCCGCGA,0.133
7,CCCCCTTA,-0.348
8,AATAATAA,0.285
9,CTTCGGCA,0.333
10,AAGGAAAT,0.107
11,CCTTCGGA,0.327
12,ACAGCCCA,-0.0828
13,CATACCAC,0.0462
14,ATTGAGCG,-0.0456
15,AGTGCCGA,0.333
16,CCGCCGCA,0.0998
17,CTTCGGTA,0.235
18,AACAATAT,0.352
19,CGAGGTTA,-0.00293
20,GCCCGGAA,0.359
21,CAACTGAC,-0.106
22,TAAAAGTA,0.161
23,AGCTCCGC,0.127
24,GGACCACC,-0.116
25,CAGTTCCG,0.199

row,Sequence,PBM E-score
1,AGGCGGTA,-0.135
2,CCACCGGA,0.346
3,GTTTTACA,-0.015
4,AATCGGCC,0.146
5,GGAAATTA,0.201
6,AAAGGGCA,-0.226
7,CCATCTAC,-0.15
8,CCGCGGTA,0.345
9,AAGCTAAT,0.162
10,AACTTTCA,0.122
11,TCTAACCA,0.0158
12,ACGGAACG,0.212
13,CGCGGCGC,0.259
14,GCGGGATA,0.0399
15,CGACGCCG,0.239
16,ACTGTTGA,-0.0706
17,AGGGTGAA,-0.136
18,GTCCGGAA,0.429
19,CGACAGTC,-0.182
20,CAAACAGC,-0.0581
21,CATCCGCC,0.0602
22,AGTAACCG,0.117
23,GCCGGAGC,0.238
24,AACACCGG,0.37
25,AGTGAGAT,-0.107

row,Sequence,PBM E-score
1,AGTCCGAA,0.343
2,CTCCAGAG,-0.154
3,GACCGGCC,0.203
4,TCCGGTAA,0.387
5,GCACGGAA,0.159
6,CCGGACCC,0.235
7,AAGGTGAA,-0.0939
8,GCGCCGGA,0.355
9,AACGCCGC,0.116
10,GTACCGAA,0.227
11,ATACGGAA,0.412
12,AACGGAAA,0.408
13,GAATTATA,0.193
14,CCGGCCGC,0.304
15,AAGAATTA,0.134
16,GATCGGAA,0.279
17,ATTCGGTA,0.329
18,GGACCTGA,-0.0219
19,CGGATATC,0.285
20,CGGAAAAG,0.248
21,GCTTCGGA,0.304
22,AAAATTTA,0.228
23,GCGGGAAA,0.223
24,CACGTTCG,-0.203
25,CGATTCAA,-0.0538

row,Sequence,PBM E-score
1,CTCTCCCA,-0.211
2,AAAATGTA,-0.017
3,ATATATTC,0.319
4,CGATAAAG,-0.00214
5,ACCCAATA,-0.0358
6,GAATCGGA,0.318
7,CCGGTAAG,0.369
8,AAACTAGC,-0.093
9,ATTGTTCA,0.112
10,ATGTTCCA,0.016
11,ACAGGGGA,-0.249
12,AGAGCCGC,0.0235
13,TGCGGCAA,0.0333
14,AATGCAAT,-0.256
15,CCACCACA,-0.093
16,AGGAGCCG,0.0636
17,AAACAATA,0.282
18,CGGCCACA,0.194
19,AGATATCC,0.0863
20,CAGCCGGG,0.127
21,GGACCCAA,-0.081
22,CTTCGCGA,0.0769
23,CGGCCGTA,0.311
24,CGGCACCA,0.256
25,ACCGAAGT,0.136

row,Sequence,PBM E-score
1,ACCGAAAT,0.218
2,CTATCCGA,0.119
3,ATCGGCAG,0.247
4,ACGGCGCC,0.122
5,TCCGAAGA,0.376
6,GCAGAGCA,0.0245
7,AGCGGCCG,0.315
8,CAGCGTTA,-0.141
9,GTATAAAA,0.325
10,ACGGTAGA,-0.0773
11,ATACTCCA,-0.081
12,AAGCTCCG,0.339
13,CGTCCCCA,-0.276
14,ACCCTACA,-0.0427
15,TAGGATCA,-0.0016
16,ATGAGTAA,0.0956
17,ATTAGCGC,0.056
18,CTTTACCC,0.00954
19,ATCGGCAC,0.27
20,CCGGCTGA,0.327
21,AAAGATAT,0.0801
22,CTCCGTAA,0.0982
23,GGGCCGGA,0.244
24,CCGGATAG,0.342
25,CATGGCGC,-0.0606

row,Sequence,PBM E-score
1,CCAATTGG,0.041
2,CAGTAAAG,-0.177
3,AATTCCCT,-0.0636
4,AACCGACG,0.189
5,ACAGAACT,0.116
6,GTAACGGA,0.304
7,CTCGGATC,0.241
8,CGAAACCG,0.253
9,GAGGCCCA,-0.319
10,GCGCGGCA,0.158
11,AGCCGGGC,0.172
12,CACCCCGC,0.0453
13,ATGCCGTA,0.196
14,CACCCGGG,0.189
15,CGGGACCG,0.31
16,GCGGCGTA,-0.0609
17,AATAATAC,0.232
18,GTTTCAGA,0.0364
19,ACGGATTG,0.161
20,CTGAATAA,0.134
21,AGCCGGTG,0.225
22,CATTCCGA,0.278
23,CGCCCCTC,-0.199
24,ATGAAGCA,-0.0497
25,CTCTAACA,0.0218

row,Sequence,PBM E-score
1,GGCGGATA,0.0758
2,CGGTATTA,0.251
3,CGGAATTA,0.352
4,AATTTTAA,0.252
5,AGAACAAA,0.349
6,TATTCCAA,0.115
7,AATTCCCG,0.272
8,TCGCTGCA,-0.0505
9,AATTGACA,0.0558
10,ATATCCTA,-0.0362
11,ACTCGGGA,0.199
12,AGTTTCCA,0.111
13,AAACTCGA,0.0301
14,CCGCCGAA,0.313
15,ACCCGCGG,0.351
16,CCCAAGTC,-0.223
17,TATTAAAA,0.318
18,AAAGCGTT,-0.0919
19,CGCGCCGA,0.256
20,TACCGGAA,0.409
21,ACCGAGGC,-0.0788
22,CGATGTGC,-0.101
